Tests used:
Test in all cases: DAPPL (digital affinity profiling via proximity ligation, sequencing); 10 mM Tris-HCl pH 7.5, 50 mM NaCl, 1 mM DTT, 4% glycerol, room temperature, 30 min; GST-TFs on glutathione beads, 16-mer random dsDNA library, 0.1% formaldehyde crosslink after washing; high values mean tight binding
FEV = molecular target: T1, FEV (Homo sapiens, UniProt Q99581 1-238); conditions: protein: recombinant; tags: N-terminal GST; dsDNA, one strand shown
T1 sequence: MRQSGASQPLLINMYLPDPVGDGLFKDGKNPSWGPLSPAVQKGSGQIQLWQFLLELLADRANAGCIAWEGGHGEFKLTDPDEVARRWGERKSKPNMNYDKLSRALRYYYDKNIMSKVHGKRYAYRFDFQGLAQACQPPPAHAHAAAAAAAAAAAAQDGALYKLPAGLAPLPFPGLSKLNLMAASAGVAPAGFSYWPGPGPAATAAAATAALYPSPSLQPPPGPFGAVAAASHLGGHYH
Outline: (§1)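 Pools of DNA-barcoded human transcription factors, expressed in yeast as GST fusions on glutathione beads and combined with a tag-only sample, were incubated with 200 nmole of a 16-mer random double-stranded DNA library. Incubation took 30 min at room temperature in Tris/NaCl/DTT/glycerol buffer and was followed by washing, 0.1% formaldehyde crosslinking, proximity ligation (BsaI/T4 ligase, 1 h, 37 °C), PCR amplification and sequencing on an Illumina NextSeq500. Binding signal is the ratio of a hexamer's read frequency for a factor to its frequency for the tag-only sample.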

ETV5 = ETV5 (Homo sapiens, UniProt P41161 1-510); conditions: protein: recombinant; tags: N-terminal GST; dsDNA, one strand shown
Outline: as §1

HSF1 = HSF1 (Homo sapiens, UniProt Q00613 1-529); conditions: protein: recombinant; tags: N-terminal GST; chain copies: 3; dsDNA, one strand shown
Outline: as §1

SPIC = molecular target: T2, SPIC (Homo sapiens, UniProt Q8N5J4 1-248); conditions: protein: recombinant; tags: N-terminal GST; dsDNA, one strand shown
T2 sequence: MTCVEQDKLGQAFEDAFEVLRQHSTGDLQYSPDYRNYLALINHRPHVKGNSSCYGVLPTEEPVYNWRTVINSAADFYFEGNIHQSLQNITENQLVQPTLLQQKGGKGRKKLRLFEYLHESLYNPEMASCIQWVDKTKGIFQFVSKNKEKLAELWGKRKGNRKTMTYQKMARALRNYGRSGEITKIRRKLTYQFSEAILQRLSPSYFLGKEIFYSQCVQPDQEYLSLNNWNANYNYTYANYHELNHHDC
Outline: as §1

ELF4 = ELF4 (Homo sapiens, UniProt Q99607 1-663); conditions: protein: recombinant; tags: N-terminal GST; dsDNA, one strand shown
Outline: as §1

ELK4 = molecular target: T3, ELK4 (Homo sapiens, UniProt P28324-2 1-405); conditions: protein: recombinant; tags: N-terminal GST; dsDNA, one strand shown
T3 sequence: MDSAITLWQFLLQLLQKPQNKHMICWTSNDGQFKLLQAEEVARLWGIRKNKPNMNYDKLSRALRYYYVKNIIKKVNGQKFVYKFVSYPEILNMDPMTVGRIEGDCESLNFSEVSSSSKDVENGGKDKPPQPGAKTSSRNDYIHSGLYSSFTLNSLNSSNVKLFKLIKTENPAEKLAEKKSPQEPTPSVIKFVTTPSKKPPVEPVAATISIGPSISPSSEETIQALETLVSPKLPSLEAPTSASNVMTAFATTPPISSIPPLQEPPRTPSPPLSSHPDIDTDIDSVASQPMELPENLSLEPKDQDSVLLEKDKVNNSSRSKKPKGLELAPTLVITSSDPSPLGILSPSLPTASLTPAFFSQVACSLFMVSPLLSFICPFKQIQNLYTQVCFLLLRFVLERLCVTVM
Outline: as §1

ETV2 = molecular target: T4, ETV2 (Homo sapiens, UniProt O00321 1-342); conditions: protein: recombinant; tags: N-terminal GST; dsDNA, one strand shown
T4 sequence: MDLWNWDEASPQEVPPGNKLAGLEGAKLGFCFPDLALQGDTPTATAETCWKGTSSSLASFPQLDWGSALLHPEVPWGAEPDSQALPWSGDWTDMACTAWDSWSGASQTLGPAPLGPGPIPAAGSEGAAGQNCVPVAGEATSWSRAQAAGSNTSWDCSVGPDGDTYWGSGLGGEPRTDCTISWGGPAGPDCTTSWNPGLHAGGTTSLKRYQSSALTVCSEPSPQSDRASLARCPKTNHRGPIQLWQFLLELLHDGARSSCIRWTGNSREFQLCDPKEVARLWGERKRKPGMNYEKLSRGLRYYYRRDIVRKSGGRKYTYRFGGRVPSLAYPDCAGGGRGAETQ
Outline: as §1

ELF3 = molecular target: T5, ELF3 (Homo sapiens, UniProt P78545 1-371); conditions: protein: recombinant; tags: N-terminal GST; dsDNA, one strand shown
T5 sequence: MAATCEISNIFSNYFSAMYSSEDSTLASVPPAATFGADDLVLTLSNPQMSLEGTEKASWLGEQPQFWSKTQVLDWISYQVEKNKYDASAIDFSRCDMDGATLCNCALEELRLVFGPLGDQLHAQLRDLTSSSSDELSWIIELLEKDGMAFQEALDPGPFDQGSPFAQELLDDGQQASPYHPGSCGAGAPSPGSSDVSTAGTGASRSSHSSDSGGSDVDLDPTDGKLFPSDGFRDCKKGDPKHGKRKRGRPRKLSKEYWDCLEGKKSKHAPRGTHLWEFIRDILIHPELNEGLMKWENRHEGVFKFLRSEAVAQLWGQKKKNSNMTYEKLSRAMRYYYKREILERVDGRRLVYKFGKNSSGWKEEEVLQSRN
Outline: as §1

CRX = CRX (Homo sapiens, UniProt O43186 1-299); conditions: protein: recombinant; tags: N-terminal GST; dsDNA, one strand shown
Outline: as §1

ETV1 = ETV1 (Homo sapiens, UniProt P50549 1-477); conditions: protein: recombinant; tags: N-terminal GST; dsDNA, one strand shown
Outline: as §1

Chain of CRX (O43186 whole entry): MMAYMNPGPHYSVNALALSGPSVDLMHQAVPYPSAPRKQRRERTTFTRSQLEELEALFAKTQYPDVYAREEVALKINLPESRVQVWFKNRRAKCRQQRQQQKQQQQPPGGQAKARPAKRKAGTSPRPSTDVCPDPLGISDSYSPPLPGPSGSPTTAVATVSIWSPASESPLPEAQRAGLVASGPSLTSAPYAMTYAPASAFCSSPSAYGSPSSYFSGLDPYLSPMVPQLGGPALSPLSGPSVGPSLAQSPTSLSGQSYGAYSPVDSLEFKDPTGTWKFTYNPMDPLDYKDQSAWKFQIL
Chain of ETV1 (P50549 whole entry): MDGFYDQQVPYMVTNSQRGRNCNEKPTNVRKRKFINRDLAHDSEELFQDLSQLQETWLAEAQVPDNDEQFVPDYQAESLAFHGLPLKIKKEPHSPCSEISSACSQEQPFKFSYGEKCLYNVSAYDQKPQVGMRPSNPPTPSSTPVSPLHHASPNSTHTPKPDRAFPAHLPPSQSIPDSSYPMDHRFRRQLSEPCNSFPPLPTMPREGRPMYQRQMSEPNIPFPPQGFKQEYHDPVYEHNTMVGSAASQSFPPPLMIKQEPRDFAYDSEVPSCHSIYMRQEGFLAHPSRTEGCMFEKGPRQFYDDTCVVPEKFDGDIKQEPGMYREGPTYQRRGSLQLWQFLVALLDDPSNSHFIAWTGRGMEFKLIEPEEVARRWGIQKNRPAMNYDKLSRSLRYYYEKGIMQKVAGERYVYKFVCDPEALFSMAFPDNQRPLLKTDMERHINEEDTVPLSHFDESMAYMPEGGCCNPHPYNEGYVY
Chain of ETV5 (P41161 whole entry): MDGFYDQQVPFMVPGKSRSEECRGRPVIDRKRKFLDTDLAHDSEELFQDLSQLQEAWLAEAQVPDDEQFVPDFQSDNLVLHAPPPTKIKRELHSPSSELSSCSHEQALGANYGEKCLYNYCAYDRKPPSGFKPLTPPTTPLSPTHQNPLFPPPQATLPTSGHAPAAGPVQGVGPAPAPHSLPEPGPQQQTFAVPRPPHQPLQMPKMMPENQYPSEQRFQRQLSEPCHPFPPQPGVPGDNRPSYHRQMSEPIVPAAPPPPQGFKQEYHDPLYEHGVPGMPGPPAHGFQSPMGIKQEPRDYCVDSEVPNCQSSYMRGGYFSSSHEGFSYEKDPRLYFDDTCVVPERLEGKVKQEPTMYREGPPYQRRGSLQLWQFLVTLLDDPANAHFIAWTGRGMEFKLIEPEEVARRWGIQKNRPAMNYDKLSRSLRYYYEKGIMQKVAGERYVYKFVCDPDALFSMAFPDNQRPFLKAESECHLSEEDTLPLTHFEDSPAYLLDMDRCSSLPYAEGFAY
Chain of HSF1 (Q00613 whole entry): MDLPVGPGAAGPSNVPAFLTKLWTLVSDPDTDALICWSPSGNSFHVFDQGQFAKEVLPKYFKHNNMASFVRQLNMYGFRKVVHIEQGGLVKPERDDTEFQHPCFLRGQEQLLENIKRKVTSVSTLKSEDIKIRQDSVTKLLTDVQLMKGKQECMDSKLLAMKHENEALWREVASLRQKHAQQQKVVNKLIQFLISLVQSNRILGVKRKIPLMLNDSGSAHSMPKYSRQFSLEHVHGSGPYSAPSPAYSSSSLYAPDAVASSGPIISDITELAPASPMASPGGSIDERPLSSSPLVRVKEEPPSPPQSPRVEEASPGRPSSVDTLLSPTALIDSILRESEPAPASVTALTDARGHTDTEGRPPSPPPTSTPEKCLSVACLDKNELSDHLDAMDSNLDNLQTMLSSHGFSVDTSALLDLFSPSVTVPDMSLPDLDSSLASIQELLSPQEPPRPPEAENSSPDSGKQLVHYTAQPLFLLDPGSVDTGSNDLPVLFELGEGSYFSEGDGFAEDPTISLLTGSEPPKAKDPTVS
Chain of ELF4 (Q99607 whole entry): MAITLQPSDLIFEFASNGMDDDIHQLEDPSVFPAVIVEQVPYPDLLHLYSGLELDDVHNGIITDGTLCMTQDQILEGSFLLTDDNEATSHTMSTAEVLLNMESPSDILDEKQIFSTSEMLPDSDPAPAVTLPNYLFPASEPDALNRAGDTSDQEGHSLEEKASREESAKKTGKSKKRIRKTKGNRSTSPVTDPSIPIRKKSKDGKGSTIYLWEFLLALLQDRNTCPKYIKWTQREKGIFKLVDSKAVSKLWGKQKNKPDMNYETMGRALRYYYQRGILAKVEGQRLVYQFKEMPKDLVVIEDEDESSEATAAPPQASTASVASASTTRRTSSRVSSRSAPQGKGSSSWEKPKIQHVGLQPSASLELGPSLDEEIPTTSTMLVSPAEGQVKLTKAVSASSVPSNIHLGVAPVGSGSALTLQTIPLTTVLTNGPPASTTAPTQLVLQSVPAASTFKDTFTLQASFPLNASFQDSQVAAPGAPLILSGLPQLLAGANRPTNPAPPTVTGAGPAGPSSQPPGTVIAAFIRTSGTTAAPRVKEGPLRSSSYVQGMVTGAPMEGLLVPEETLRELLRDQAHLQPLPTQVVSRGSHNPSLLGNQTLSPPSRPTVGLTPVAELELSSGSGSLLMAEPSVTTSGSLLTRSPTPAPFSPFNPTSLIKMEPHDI

| Sequence | binding signal (FEV) | binding signal (ETV5) | binding signal (HSF1) | binding signal (SPIC) | binding signal (ELF4) | binding signal (ELK4) | binding signal (ETV2) | binding signal (ELF3) | binding signal (CRX) | binding signal (ETV1) |
| --- | --- | --- | --- | --- | --- | --- | --- | --- | --- | --- |
| AAACCC | 1.29 fold enrichment (6-mer frequency, TF over GST control) | 1.29 fold enrichment (6-mer frequency, TF over GST control) | 1.21 fold enrichment (6-mer frequency, TF over GST control) | 1.2 fold enrichment (6-mer frequency, TF over GST control) | 1.34 fold enrichment (6-mer frequency, TF over GST control) | 1.24 fold enrichment (6-mer frequency, TF over GST control) | 1.34 fold enrichment (6-mer frequency, TF over GST control) | 1.42 fold enrichment (6-mer frequency, TF over GST control) | 1.35 fold enrichment (6-mer frequency, TF over GST control) | 1.36 fold enrichment (6-mer frequency, TF over GST control) |
| TTATAC | 1.35 fold enrichment (6-mer frequency, TF over GST control) | 1.29 fold enrichment (6-mer frequency, TF over GST control) | 1.79 fold enrichment (6-mer frequency, TF over GST control) | 1.42 fold enrichment (6-mer frequency, TF over GST control) | 1.49 fold enrichment (6-mer frequency, TF over GST control) | 1.38 fold enrichment (6-mer frequency, TF over GST control) | 1.38 fold enrichment (6-mer frequency, TF over GST control) | 1.43 fold enrichment (6-mer frequency, TF over GST control) | 2.54 fold enrichment (6-mer frequency, TF over GST control) | 1.5 fold enrichment (6-mer frequency, TF over GST control) |
| CCTACG | 1.48 fold enrichment (6-mer frequency, TF over GST control) | 1.32 fold enrichment (6-mer frequency, TF over GST control) | 1.21 fold enrichment (6-mer frequency, TF over GST control) | 1.37 fold enrichment (6-mer frequency, TF over GST control) | 1.37 fold enrichment (6-mer frequency, TF over GST control) | 1.38 fold enrichment (6-mer frequency, TF over GST control) | 1.44 fold enrichment (6-mer frequency, TF over GST control) | 1.5 fold enrichment (6-mer frequency, TF over GST control) | 1.11 fold enrichment (6-mer frequency, TF over GST control) | 1.47 fold enrichment (6-mer frequency, TF over GST control) |
| ATACGA | 1.16 fold enrichment (6-mer frequency, TF over GST control) | 1.17 fold enrichment (6-mer frequency, TF over GST control) | 1.22 fold enrichment (6-mer frequency, TF over GST control) | 1.01 fold enrichment (6-mer frequency, TF over GST control) | 1.21 fold enrichment (6-mer frequency, TF over GST control) | 1.08 fold enrichment (6-mer frequency, TF over GST control) | 1.05 fold enrichment (6-mer frequency, TF over GST control) | 1.08 fold enrichment (6-mer frequency, TF over GST control) | 1.17 fold enrichment (6-mer frequency, TF over GST control) | 1.19 fold enrichment (6-mer frequency, TF over GST control) |
| TGAACT | 1.28 fold enrichment (6-mer frequency, TF over GST control) | 1.19 fold enrichment (6-mer frequency, TF over GST control) | 1.19 fold enrichment (6-mer frequency, TF over GST control) | 1.34 fold enrichment (6-mer frequency, TF over GST control) | 1.23 fold enrichment (6-mer frequency, TF over GST control) | 1.22 fold enrichment (6-mer frequency, TF over GST control) | 1.2 fold enrichment (6-mer frequency, TF over GST control) | 1.11 fold enrichment (6-mer frequency, TF over GST control) | 1.12 fold enrichment (6-mer frequency, TF over GST control) | 1.24 fold enrichment (6-mer frequency, TF over GST control) |
| CTGGAA | 1.2 fold enrichment (6-mer frequency, TF over GST control) | 1.29 fold enrichment (6-mer frequency, TF over GST control) | 4.43 fold enrichment (6-mer frequency, TF over GST control) | 1.2 fold enrichment (6-mer frequency, TF over GST control) | 1.23 fold enrichment (6-mer frequency, TF over GST control) | 1.08 fold enrichment (6-mer frequency, TF over GST control) | 1.43 fold enrichment (6-mer frequency, TF over GST control) | 1.11 fold enrichment (6-mer frequency, TF over GST control) | 1.89 fold enrichment (6-mer frequency, TF over GST control) | 1.32 fold enrichment (6-mer frequency, TF over GST control) |
| GATTCT | 1.13 fold enrichment (6-mer frequency, TF over GST control) | 1.18 fold enrichment (6-mer frequency, TF over GST control) | 2.08 fold enrichment (6-mer frequency, TF over GST control) | 1.11 fold enrichment (6-mer frequency, TF over GST control) | 1.19 fold enrichment (6-mer frequency, TF over GST control) | 1.36 fold enrichment (6-mer frequency, TF over GST control) | 1.15 fold enrichment (6-mer frequency, TF over GST control) | 1.05 fold enrichment (6-mer frequency, TF over GST control) | 1.58 fold enrichment (6-mer frequency, TF over GST control) | 1.25 fold enrichment (6-mer frequency, TF over GST control) |
